Sampled rows, rich in hits. Any-hit rate of the full collection: about 3.5%.
TEAD-YAP inh = TEAD-YAP interaction inhibition; HEK-TIYL cells, TEAD-Gal4/YAP UAS-luciferase luminescence; inhibition, % at 9.12 µM; 640,000 tested, 1.4% active; AID 1259422; in the data active means inhibition above about 32%
GPR151 ag = activators of human GPR151. Q8TDV0. AID 1508602. activation, % at 11.2 µM. PathHunter beta-arrestin GPR151 cells, luminescence. 650,000 tested, 1% active; in the data active means activation above about 4.9%
MITF primary = human MITF inhibition, primary screen; AID 1259374; 650,000 tested, 0.91% active; inhibition, % at 2.6 µM; AlphaScreen MITF homodimerization, bead proximity signal; in the data active means inhibition above about 50%
Target sequence (O75030 whole entry, looked up): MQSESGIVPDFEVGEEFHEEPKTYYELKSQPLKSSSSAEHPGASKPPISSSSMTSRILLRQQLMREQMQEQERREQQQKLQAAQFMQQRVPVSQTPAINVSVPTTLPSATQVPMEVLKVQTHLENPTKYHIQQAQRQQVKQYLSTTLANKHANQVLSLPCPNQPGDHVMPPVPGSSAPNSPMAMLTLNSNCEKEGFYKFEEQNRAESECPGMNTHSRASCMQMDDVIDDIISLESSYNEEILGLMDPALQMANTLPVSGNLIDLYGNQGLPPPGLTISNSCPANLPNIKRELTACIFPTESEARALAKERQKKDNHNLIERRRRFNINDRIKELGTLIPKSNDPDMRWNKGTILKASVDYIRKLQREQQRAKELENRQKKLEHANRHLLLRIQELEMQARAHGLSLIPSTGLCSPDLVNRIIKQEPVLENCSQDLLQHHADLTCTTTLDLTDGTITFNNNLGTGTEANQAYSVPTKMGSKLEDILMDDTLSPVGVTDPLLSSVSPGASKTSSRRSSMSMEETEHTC
FBW7 act = activators of human E3 ligase FBW7; Q969H0; AlphaScreen FBW7–phospho-cyclin E peptide binding, activator screen; normalized activity (activation), % at 26.1 µM; 650,000 tested, 0.13% active; AID 1259310; in the data active means normalized activity above about 1.9%;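 further: purified mutant Fbw7 with reduced substrate affinity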
Each line names hits and unclear results; the compound was inactive in the other large screens.

NC(=O)[C@@H]1CCCN1C1CCN(c2cccc(NC(=O)CCCc3ccccc3)c2)CC1	TEAD-YAP inh 39
CCOC(=O)C1CCCN(Cc2ccccc2)C1 (centres undefined)	none
Cn1c(=O)c2c(ncn2Cc2cccc(I)c2)n(C)c1=O	TEAD-YAP inh 39
OCc1ccccc1-c1cnc2c(Nc3ccc4[nH]ccc4c3)nccn12	TEAD-YAP inh 93
Cc1ccc([N+](=O)[O-])cc1S(=O)(=O)Nc1ccc2oc3c(c2c1)C(=O)CCC3	none
CCCNC(=O)c1ccc(NC2=NC3CS(=O)(=O)CC3S2)cc1 (centres undefined)	none
CSc1cccc(NC(=O)C(C)N(c2ccc(Cl)cc2)S(C)(=O)=O)c1 (centres undefined)	none
CC(C)(C)c1ccc(OCC(=O)Nc2nccs2)cc1	TEAD-YAP inh 74
Cc1ccc(Nc2nc(N3CCOCC3)c3ccccc3n2)cc1	none
Cc1ccc(N2CC(C(=O)Nc3nccs3)CC2=O)cc1C (centres undefined)	TEAD-YAP inh 44
O=C(Nc1cccc(Cl)c1)c1ccc(F)c(S(=O)(=O)NCCc2ccccc2)c1	none
Oc1c(C(c2ccncc2)N2CCOCC2)ccc2cccnc12 (centres undefined)	TEAD-YAP inh 71, MITF primary 90
COc1ccc(COC(=O)C2=C(C)NC3=C(C(=O)CC(C)(C)C3)C2c2coc3ccc(Cl)cc3c2=O)cc1 (centres undefined)	none
COc1cccc(C(=O)Nc2cccc(OC(=O)c3ccc(C)c(S(=O)(=O)N4CCOCC4)c3)c2)c1	TEAD-YAP inh 36
COC(=O)C[C@](O)(CCCC(C)(C)O)C(=O)O[C@@H]1C(OC)=C[C@]23CCCN2CCc2cc4c(cc2[C@H]13)OCO4	TEAD-YAP inh 99
Cc1cc(Nc2ccc3c(c2)OCCO3)nc(-n2nc(C)cc2C)n1	TEAD-YAP inh 87
COc1cc(Nc2cc(Nc3cccc(N(C)C)c3)ncn2)cc(OC)c1OC	TEAD-YAP inh 39.5
COc1ccc(/C=N/NC(=O)CCc2ccccc2)cc1	none
O=C(NNS(=O)(=O)c1ccc(F)cc1)c1cccnc1	none
CCOC(=O)C(NC(=O)c1cccc(F)c1)(Nc1sc2c(c1C(N)=O)CCCC2)C(F)(F)F (centres undefined)	none
O=c1c(CN2CCN(c3ccccn3)CC2)coc2ccccc12	TEAD-YAP inh 38.2
Cn1cnc([N+](=O)[O-])c1S(=O)CC#N (centres undefined)	TEAD-YAP inh 56
COCCNc1nc(-c2ccccc2OC)ccc1C(=O)NCCNC(C)=O	none
O=C(COc1ccccc1Cl)Nc1cc([N+](=O)[O-])ccc1O	TEAD-YAP inh 69
CC1(C)CC(=O)C2=C(C1)NC(=S)C(C#N)C2c1ccccc1[N+](=O)[O-] (centres undefined)	none
Cc1ccc2nc(-c3ccccc3)cc(C(=O)Nc3ccc(Oc4ccc(Cl)cc4)cc3)c2c1	none
O=C(COc1ccccc1-c1ccccc1)N/N=C\c1ccc[nH]1	TEAD-YAP inh 50.5
Cc1n[nH]c(=O)nc1N/N=C/c1ccc(N(C)C)cc1	TEAD-YAP inh 55.2
Cc1cccc(-n2nc3c(c2NC(=O)c2ccc(OC(C)C)cc2)CS(=O)C3)c1C (centres undefined)	none
O=C(Nc1ccc(N2CCOCC2)cc1)c1ccnc(Nc2ccncn2)c1	none
COC(=O)C(C(C)C)N1C(=O)C2C3C=CC(C3)C2C1=O (centres undefined)	none
O=C(O)c1cccc(NC(=O)c2ccc(Oc3ccccc3)cc2)c1	TEAD-YAP inh 93.2
COc1ccc(C(=O)Nn2c(SCC(=O)N3CCCC3)nc3ccccc3c2=O)cc1	TEAD-YAP inh 78
O=S(=O)(NCc1ccccn1)c1ccc(Cc2ccc(S(=O)(=O)NCc3ccccn3)cc2)cc1	TEAD-YAP inh 59
CCCCCOc1ccc(NC(=O)C(=O)NCC(CC)CCCC)cc1 (centres undefined)	none
CCOc1ccccc1C(=O)NC1CC(=O)N(c2ccc(C)c(C)c2)C1 (centres undefined)	TEAD-YAP inh 43
Cc1ccc(C(C(=O)NC2CCCC2)N(C)C)cc1 (centres undefined)	none
COc1ccccc1NC1=C(N2CCCCC2)C(=O)c2ccccc2C1=O	TEAD-YAP inh 62
Cc1ccc(CNc2cc(C)nc(-n3nc(C)cc3C)n2)cc1	TEAD-YAP inh 67
COc1ccccc1NC(=O)Cn1cnc2sc(C(=O)Nc3cccc(C(F)(F)F)c3)c(C)c2c1=O	none
c1ccc(Nc2cc(-c3ccnc(Nc4ccccc4)c3)ccn2)cc1	TEAD-YAP inh 38.0
COc1cc(/C=C/C(=O)c2ccccc2OC)ccc1OCC#N	TEAD-YAP inh 58
CC(=O)Nc1ccc(NC(=O)c2cc([N+](=O)[O-])ccc2Cl)cc1	none

Screening data: PubChem BioAssay, The Scripps Research Institute Molecular Screening Center
